This passage reports outcome and AC50 results from PubChem BioAssay (EPA / NIEHS).

Active and inactive are the calls of the source. How the source made its calls: active means hit-call score of the fitted dose curve at least 0.9, where 1 is the maximum; inactive means score below 0.9.

One may read the AC50 as the concentration at which the activity in the assay is half-maximal.

The experiment is described as follows: ATG_GATA_CIS: Attagene CIS-FACTORIAL HepG2 Assay for human GATA Binding Protein (AID 2282944). To be noted: HepG2 GATA cis-element reporter, Attagene multiplex mRNA; actives raise or lower the signal. As to the method:
ATG_CIS is a cell-based, multiplexed-readout assay that uses HepG2, a human liver cell line, with measurements taken at 24 hours after chemical dosing in a 24-well plate.ATG_GATA_CIS is one of 52 assay component(s) measured or calculated from the ATG_CIS assay. It is designed to make measurements of mRNA induction, a form of inducible reporter, as detected with fluorescence intensity signals by Reverse transcription polymerase chain reaction (RT-PCR) and Capillary electrophoresis technology.Data from the assay component ATG_GATA_CIS was analyzed into 1 assay endpoint. This assay endpoint, ATG_GATA_CIS, was analyzed with bidirectional fitting relative to DMSO as the negative control and baseline of activity. Using a type of inducible reporter, measures of mRNA for gain or loss-of-signal activity can be used to understand the reporter gene at the transcription factor-level as they relate to the gene GATA1. Furthermore, this assay endpoint can be referred to as a primary readout, because this assay has produced multiple assay endpoints where this one serves a reporter gene function. To generalize the intended target to other relatable targets, this assay endpoint is annotated to the dna binding intended target family, where the subfamily is GATA proteins.
Human liver HepG2 cells are transiently transfected with multiple reporter transcription units (MRTUs) in 6-well plates using FuGene 6 reagent (Roche; 3 ml FuGene/1 mg DNA). The MRTU constructs are regulated by a cis-regulating element (promoter). […] A major difference between the CIS and TRANS system is that in CIS activities of endogenous TFs are measured, whereas the TRANS assay evaluates changes in activities of exogenous, chimeric NR-Gal4 proteins. […] At the end of 24 hour incubation, total RNA was isolated using TriZol reagent (Invitrogen). The isolated RNA is then reverse-transcribed using oligo(dT) primer and Mo-MLV reverse transcriptase (Invitrogen) with DNAse I (Ambion) treatment for 30 min. The one-tenth of the produced cDNA was amplified by PCR using Taq DNA polymerase (Invitrogen) and two reporter sequence-specific primers. The PCR products were fluorescently labeled by primer extension with 6-arboxyfluorescein (6-FAM) 5'-labeled reporter sequence-specific primer (2 min at 95 C, 20 s at 68 C and 10 min at 72 C) and these products were digested with 5U of HpaI (New England Biolabs) for 2h at 37 C. The fragments were purified using Qiaquick PCR columns (Qiagen), analyzed on an ABI 3130xL genetic analyzer (Applied Biosystems) with peak positions identified by using a set of X-rhodamine (ROX)-labeled MapMarker1000 molecular weight standards (BioVentures). The raw capillary electrophoresis data was processed using Attagraph software (Attagene).
As for `Cc1c(C2(c3cc(Br)c(O)c(Br)c3C)OS(=O)(=O)c3ccccc32)cc(Br)c(O)c1Br`, the outcome was inactive.
With `Cc1cccc(Nc2ccccc2)c1`, the call was inactive.
Still for that read-out and setting: the value for `CC1CCC(C(C)C)C(O)C1` (stereo not given) was “inactive”.
Still for that read-out and setting: the value for `CC1CC(O)CC(C)(C)C1` (stereo not given) was “inactive”; that for `CC(=O)C(C)O` (stereo not given) was “inactive”.
In the case of `C=Cc1ccncc1`, the AC50 is 22.7 µM (active).
On to `CCCCCCCCCCCC(=O)OC[C@@H](O)[C@H]1OC[C@H](O)[C@H]1O`, for which the outcome was inactive.
With `CCCCCCCCCC(C)C=O` (stereo not given), the compound was classed as inactive.
As for `CCN(CCN)c1cccc(C)c1`, the compound was classed as inactive.
On the same count and under the same terms, the value for `C#CC(C)(O)CC(C)C` (stereo not given) was “inactive”; that for `O=C(Nc1ccc2c(c1)Cc1ccccc1-2)C(F)(F)F` was “inactive”; that for `CC(O)C1CCCCC1` (stereo not given) was “inactive”.
On the same count and under the same terms, the value for `O=C1OC(=O)c2c(Cl)c(Cl)c(Cl)c(Cl)c21` was “inactive”; that for `C/C=C(\C)C(=O)OCCc1ccccc1` was “inactive”.
Turning to `O=[N+]([O-])c1ccc(O)cc1C(F)(F)F`, the outcome was inactive.
In the case of `CCCCCCCCCCCC(=O)OCC(O)CO` (stereo not given), the compound was classed as inactive.
For `CCc1cc(Cc2cc(CC)cc(C(C)(C)C)c2O)c(O)c(C(C)(C)C)c1`, the call was inactive.
On the same count and under the same terms, the entry for `Cc1ccc(OC(=O)c2ccccc2O)cc1` is “inactive”.
Consider `C=CC(=O)OCCCC`, for which the compound was classed as inactive.
The same measure, in the same setting: the value for `CCOc1ccc(NC(=O)CC(C)=O)cc1` was “inactive”.
On the same count and under the same terms, the value for `C=COCCOCCOC=C` was “inactive”; that for `C=Cc1ccc(C(C)(C)C)cc1` was “inactive”; that for `CCCCC(CC)C(=O)OC(C)C` (stereo not given) was “inactive”.
The same measure, in the same setting: the entry for `CCOc1ccccc1O` is “inactive”.
With `C=C(C)C(=O)OCCOC1CC2CC1C1C=CCC21` (stereo not given), the compound was called inactive.
For `O=C(c1ccccc1)C(O)c1ccccc1` (stereo not given), the compound was classed as inactive.
Still for that read-out and setting: the entry for `OCC(O)c1ccccc1` (stereo not given) is “inactive”; for `CCCCCCCC(=O)OCC(O)CO` (stereo not given) it is “inactive”; for `CC1=NN(c2ccc(S(=O)(=O)O)cc2)C(=O)C1` it is “inactive”.
Still for that read-out and setting: the entry for `CN1CCOCC1` is “inactive”; for `[Cl][Au]([Cl])[Cl]` it is “inactive”; for `Cc1ncc([N+](=O)[O-])n1CCO` it is “inactive”.
For the compound `N#Cc1cscn1`, the outcome was inactive.
On the same count and under the same terms, the entry for `C=C(C)[C@@H]1CC=C(C)C(=O)C1` is “inactive”; for `[O-]n1ccccc1=S.[O-]n1ccccc1=S.[Zn+2]` it is “inactive”.
For `CN1C(=O)c2ccccc2C1=O`, the compound was classed as inactive.
On the same count and under the same terms, the value for `COc1ccc(N)c([N+](=O)[O-])c1` was “inactive”.
On the same count and under the same terms, the entry for `CCCCCCCC/C=C\CCCCCCCC(=O)OCC` is “inactive”.
Still for that read-out and setting: the entry for `C=C(CC(=O)O)C(=O)O` is “inactive”; for `c1ccc(Oc2ccccc2)cc1` it is “inactive”.
